SENP8 block-1: SENP8 protease inhibition. purified SENP8, Z-RLRGG-aminoluciferin cleavage, luminescence. Q96LD8. inhibition, % at 10 µM. actives 1.2% (n = 330,000); in the data active = inhibition above about 50%
SENP7 inh: inhibitors of human SENP7 protease; Q9BQF6; recombinant SENP7, Z-RLRGG-aminoluciferin luminescence, 40 min; inhibition, % at 5 µM; actives 1.5% (n = 330,000); AID 434973;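 active = inhibition above about 50% at the single test dose, limit read from the data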
HSP90 refold inh: blocks HSP90-mediated luciferase refolding in reticulocyte lysate; actives 0.91% (n = 290,000); inhibition, % at 5.6 µM; Rabbit reticulocyte lysate, luciferase refolding luminescence, 3 h;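 active = inhibition above the screen-wide mean plus 3 SD, computed separately per campaign, cut at about 16% in these data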;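 also: inhibitors lower the luminescence because luciferase stays unfolded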
Platelet DG rel: platelet dense granule release activity | human platelet-rich plasma, SFLLRN dense granule ATP release, luminescence | inhibition, %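 (compounds screened at 7.5 µM in platelet-rich plasma)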 | actives 0.22% (n = 300,000) | AID 1663;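 active = mean replicate score, as percent of positive control, at or above 50; inconclusive = mean below 50 but at least one replicate at or above 50; inactive = mean and every replicate below 50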
SENP8 block-2: inhibitors of human SENP8 protease. Q96LD8. recombinant SENP8, Nedd8 substrate fluorescence. inhibition, % at 20 µM. actives 0.64% (n = 360,000). AID 602440; in the data active = inhibition mostly above about 40%, no sharp cut-off; inactive = mostly below about 27%
SENP6 inh: inhibitors of human SENP6 protease. Q9GZR1. Recombinant SENP6 catalytic domain, aminoluciferin luminescence. inhibition, % at 10 µM. actives 1.8% (n = 330,000);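 active = inhibition above about 50% at the single tested dose, limit read from the data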
Target sequence (Q9GZR1 628-1112 limits assumed): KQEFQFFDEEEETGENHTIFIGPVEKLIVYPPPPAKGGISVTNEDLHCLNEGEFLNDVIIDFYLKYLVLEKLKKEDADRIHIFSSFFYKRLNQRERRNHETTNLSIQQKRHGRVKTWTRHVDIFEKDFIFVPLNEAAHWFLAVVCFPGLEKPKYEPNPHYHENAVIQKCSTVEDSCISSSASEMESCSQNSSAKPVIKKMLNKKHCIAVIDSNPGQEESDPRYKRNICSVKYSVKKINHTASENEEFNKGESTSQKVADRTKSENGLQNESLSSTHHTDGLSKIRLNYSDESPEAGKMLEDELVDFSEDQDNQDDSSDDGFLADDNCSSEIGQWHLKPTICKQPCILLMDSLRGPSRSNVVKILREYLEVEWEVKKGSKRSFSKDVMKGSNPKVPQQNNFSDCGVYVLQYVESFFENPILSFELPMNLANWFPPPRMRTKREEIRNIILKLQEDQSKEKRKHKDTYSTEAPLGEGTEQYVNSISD
HSP90 confirm: HSP90 inhibition, confirmation assay; shares compounds with HSP90 refold inh; rabbit reticulocyte lysate, luciferase refolding luminescence, 3 h; inhibition, % at 5.9 µM; actives 64% (n = 2,300); AID 1846; in the data active = inhibition above about 18%
FLuc counter: blocks native firefly luciferase in HSP90 counter-screen; shares compounds with HSP90 refold inh; purified native firefly luciferase, luminescence; inhibition, % at 5.9 µM; actives 48% (n = 2,300);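 active = inhibition above the mean inhibition of all tested sample wells plus 3 SD, cut at about 10% in these data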
SENP8 confirm: human SENP8 inhibition, confirmed. shares compounds with SENP7 inh. Recombinant SENP8, Z-RLRGG-aminoluciferin luminescence, 60 min. inhibition, % at 12.5 µM. actives 40% (n = 6,200). AID 488912;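 active = mean inhibition across replicates above about 50%, limit read from the data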
SENP6 conf: human SENP6 inhibition, confirmed; shares compounds with SENP7 inh; recombinant SENP6, Z-RLRGG-aminoluciferin luminescence; inhibition, % at 12.5 µM; actives 58% (n = 6,200); AID 488915
SENP7 conf: human SENP7 inhibition, confirmed | shares compounds with SENP7 inh | recombinant SENP7, Z-RLRGG-aminoluciferin luminescence, 40 min | inhibition, % at 12.5 µM | actives 69% (n = 6,200) | AID 488917
Casp3 select: inhibits human caspase-3 in SENP selectivity test | shares compounds with SENP7 inh | purified caspase-3, Z-DEVD-aminoluciferin luminescence, 60 min | inhibition, % at 12.5 µM | actives 60% (n = 6,200) | AID 488918;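 active = mean inhibition above about 50%, limit read from the data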
Target sequence (P42574 28-227 limits assumed): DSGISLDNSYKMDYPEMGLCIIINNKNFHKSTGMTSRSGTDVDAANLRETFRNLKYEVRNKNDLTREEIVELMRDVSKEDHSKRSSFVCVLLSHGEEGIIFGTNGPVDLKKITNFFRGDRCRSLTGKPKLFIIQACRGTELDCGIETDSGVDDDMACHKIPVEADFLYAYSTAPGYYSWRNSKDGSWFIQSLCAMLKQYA
SENP luc ctr: counter-screen for SENP inhibitors: luminescence interference; shares compounds with SENP7 inh; Pre-incubated SENP8/Z-RLRGG-aminoluciferin, luciferase luminescence interference; inhibition, % at 12.5 µM; actives 39% (n = 6,200); AID 488919;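 active = mean inhibition above about 50% when retested at one dose, limit read from the data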
Numbers stand for hits; n = inactive; u = inconclusive; x = not tested or not shown. The list is not random: actives were taken first. Their share in the collection is about 2.8%.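 The calls were made as follows, unless noted: active = mean inhibition above about 50% in the one-dose retest (limit read from the data); inactive = the rest.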

SMILES | SENP8 block-1 | SENP7 inh | HSP90 refold inh | Platelet DG rel | SENP8 block-2 | SENP6 inh | HSP90 confirm | FLuc counter | SENP8 confirm | SENP6 conf | SENP7 conf | Casp3 select | SENP luc ctr
Cc1ccc(NC(=O)c2cc(C)n(-c3ccccc3)c2C)cc1 | 67 | 72 | 75 | n | n | 86 | 85 | 83 | 86 | 85 | 97 | 73 | n
Cc1nc(C)c(C(=O)Nc2ncc([N+](=O)[O-])s2)o1 | 95.0 | 89.3 | 47.0 | n | n | 98.0 | 65.8 | 40.6 | 97.5 | 98.0 | 101.6 | 97.7 | 96.5
Cc1cc(F)ccc1-c1cc(C(=O)NC2CCCCC2)[nH]n1 | x | x | x | x | n | x | x | x | x | x | x | x | x
Cc1nonc1OCCN1CCN(c2ccccc2[N+](=O)[O-])CC1 | n | n | n | n | n | n | x | x | x | x | x | x | x
CC(C)CNc1ncnc2c1ncn2[C@H]1CN(Cc2cccs2)C[C@@H](CO)O1 | x | x | x | x | n | x | x | x | x | x | x | x | x
Clc1ccc(/C=C/c2nc3ccccc3[nH]2)cc1 | 97 | 100 | 35 | 78 | n | 98 | 69 | 63 | 99 | 100 | 103 | 98 | 83
O=C(c1cc2cc(F)ccc2[nH]1)N1CCCC(Nc2ccc(F)cc2)C1 (stereo unspecified) | n | n | n | n | n | n | x | x | x | x | x | x | x
O=C(CCCOc1ccccc1)N1CCCCC1 | n | n | 34.0 | n | n | 55.0 | 65.8 | 52.5 | n | n | 69.4 | 78.7 | n
O=C(N/N=C/c1c[nH]c2ccccc12)c1cccc([N+](=O)[O-])c1 | n | n | n | n | n | n | x | x | x | x | x | x | x
CCOc1ccc2[nH]c3c(NCC(C)C)ncnc3c2c1 | n | n | n | n | n | n | x | x | x | x | x | x | x
O=C(/C=C/c1cccs1)c1ccc(N2CCOCC2)cc1 | 72 | 87 | 31 | n | n | 84 | 58 | 69 | n | 82 | 93 | n | n
CCCCOc1ccc(-c2cc(C(=O)NNC(=S)NCC)c3ccccc3n2)cc1 | 94 | 93 | 30 | 77 | n | 101 | 52 | n | 98 | 99 | 103 | 98 | 65
CCCNC(=O)C1(C)CCCN(C(=O)c2cc(C)n(C(C)(C)C)n2)C1 (stereo unspecified) | x | x | x | x | n | x | x | x | x | x | x | x | x
Cc1ccc(NC(=O)c2ccc3c(c2)OCCO3)cc1C | 86 | 92 | 42 | n | n | 91 | 68 | 61 | n | 86 | 98 | 86 | 88
Cc1ccc(C(=O)O/N=C(\N)c2ccccc2)c(Cl)c1 | 96.7 | 98.9 | 56.4 | 68.5 | n | 98.6 | 79.6 | 86.6 | n | n | n | n | n
Nc1ccccc1C(=O)Nc1cccc(C(=O)O)c1 | 92.2 | n | 32.6 | n | n | 95.0 | 41.8 | 21.2 | 96.4 | 96.8 | 101.2 | 81.6 | 95.9
CCCc1cc(=O)oc2cc(OCc3nn[nH]n3)ccc12 | n | n | n | n | n | n | x | x | x | x | x | x | x
O=C(Nc1ccc2c(c1)OCCO2)c1ccccn1 | 82 | 89 | 25 | n | n | 89 | 67 | 53 | 89 | 89 | 100 | 97 | 92
COc1ccc2sc(NC(=O)c3ccco3)nc2c1 | 87.2 | n | 55.6 | n | n | 89.8 | 60.5 | 48.0 | 86.7 | 90.4 | 97.4 | 90.9 | 85.9
Cc1cc(C(=O)Nc2ccccn2)cs1 | n | 71 | 25 | n | n | 72 | 16 | n | n | n | 85 | 85 | 63
O=C(O)c1ccc(/C=N/Nc2ccc(F)cc2F)cc1 | 96 | 99 | 46 | n | n | 101 | 78 | 58 | 99 | 100 | 103 | 98 | 99
Nc1ncc(Br)cc1S(=O)(=O)NCCc1ccccc1 | n | n | n | n | n | n | x | x | x | x | x | x | x
CCCCN(C)C(=O)C1CCN(Cc2cccc(OCc3ccccc3)c2)CC1 | n | n | n | n | n | n | x | x | x | x | x | x | x
CCOc1ccc(C(=O)Nc2cccc(C(=O)O)c2C)cc1Cl | 93 | 98 | 88 | n | n | 100 | 92 | 68 | 97 | 98 | 102 | 80 | 97
COc1nc(C)ccc1-c1noc(-c2ccco2)n1 | n | 61 | 19 | n | n | 70 | 33 | 24 | 51 | 57 | 85 | 69 | n
SMILES | SENP8 block-1 | SENP7 inh | HSP90 refold inh | Platelet DG rel | SENP8 block-2 | SENP6 inh | HSP90 confirm | FLuc counter | SENP8 confirm | SENP6 conf | SENP7 conf | Casp3 select | SENP luc ctr
CC[N+]1(C)CCC(O)(/C=C/c2ccccc2)C(C(=O)/C=C/c2ccccc2)C1 (stereo unspecified) | x | x | x | x | n | x | x | x | x | x | x | x | x
O=C(O)c1ccc(N/N=C/c2ccc(C(F)(F)F)cc2)cc1 | 96 | 98 | 77 | n | n | 101 | 86 | 81 | 99 | 99 | 102 | 94 | 98
Cc1cc(C)nc(Nc2nc(-c3ccccc3)cs2)n1 | 81.8 | 89.6 | 27.7 | n | n | 73.8 | 51.2 | 36.9 | n | n | n | n | n
NS(=O)(=O)c1c(Sc2ccccc2C(=O)O)ccc2ccccc12 | n | 51.6 | 23.5 | n | n | 93.6 | 19.8 | n | n | n | n | n | n
O=C(CSc1nnc(-c2cccnc2)o1)c1cc2ccccc2oc1=O | n | n | n | n | n | n | x | x | x | x | x | x | x
CC(C)(C)c1ccc(NC(=O)c2ccsc2)cc1 | 82 | 82 | 24 | n | n | 86 | 39 | 27 | 86 | 85 | 98 | 78 | n
Cc1ccccc1NP1(=O)OCCCN1Cc1ccccc1Cl (stereo unspecified) | x | x | x | x | n | x | x | x | x | x | x | x | x
Cc1cccc(C)c1N(C(=O)c1ccco1)C(C(=O)NC1CCCC1)c1ccncc1 (stereo unspecified) | n | n | n | n | n | n | x | x | x | x | x | x | x
Cc1ccc(Cl)cc1N1CCN(C(=O)C(C)n2ncn3cccc3c2=O)CC1 (stereo unspecified) | n | n | n | n | n | n | x | x | x | x | x | x | x
Cc1snc2sc(C(=O)c3ccc(Br)cc3)c(N)c12 | n | n | n | n | n | n | x | x | x | x | x | x | x
CC(C)Oc1ccc(C(=O)Nc2nc3ccccc3[nH]2)cc1 | 97 | 100 | 83 | n | n | 97 | 90 | 85 | 91 | 99 | 103 | 98 | 68
CCOc1ccccc1C(=O)Nc1cc(C)ccc1NC(=O)c1ccco1 | n | n | n | n | n | n | x | x | x | x | x | x | x
CC1CCN(S(=O)(=O)c2cc3c4c(c2)C(C)C(=O)N4CCC3)CC1 (stereo unspecified) | n | n | n | n | n | n | x | x | x | x | x | x | x
